Test results published in PubChem BioAssay (Tox21).
Records with an inconclusive call do not appear. Active and inactive are the calls of the source. Unless noted, calls come from the whole dose curve; as a rule, active = well fitted curve in the direction sought with a large enough effect in the repeat runs; inconclusive = weak or mixed curves; inactive = no such curve, though single readings can be large; an effect the other way counts as inactive or inconclusive.

Legend:
[1] = qHTS assay to identify small molecule agonists of the vitamin D receptor (VDR) signaling pathway - cell viability counter screen (AID 743224); note: series mostly up to about 63 µM; % is set by controls: 0 for no effect and ±100 for the full control effect; nearly all actives have a fitted effect of over 50% in size
Summary of the method: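 In parallel with the bla FRET readout, cytotoxicity toward VDR-bla cells after 16 h compound exposure was assessed by CellTiter-Glo, with luminescence recorded after a 30 min room-temperature incubation.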

[2] = qHTS assay to identify small molecule antagonists of the vitamin D receptor (VDR) signaling pathway - cell viability counter screen (AID 743225); note: % is set by controls: 0 for no effect and ±100 for the full control effect; nearly all actives have a fitted effect of over 50% in size
Summary of the method: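 Cells (VDR-UAS-bla HEK 293T) are plated, rested 4 h at 37C, dosed with compound and 3 nM final 1-alpha,25-dihydroxy vitamin D3, and incubated 16 h. Viability is taken from CellTiter-Glo luminescence in the reporter wells.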

[3] = qHTS assay to identify small molecule agonists of the NFkB signaling pathway (AID 1159509; active = well fitted curve in the direction sought with a large enough effect in the signal ratio in the repeat runs, not every such curve was filed as active; the % refers to the signal ratio; note: series mostly up to about 61 µM; % is set by controls: 0 for no effect and ±100 for the full control effect)
Summary of the method: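 Pathway activation was measured in ME-180 cells stably expressing beta-lactamase under NF-kB response element control. Substrate cleavage was read as the 460/530 nm emission shift after 5 hr compound incubation.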

[4] = qHTS assay to identify small molecule agonists of the NFkB signaling pathway - cell viability counter screen (AID 1159515; calls by dose curve; note: series mostly up to about 61 µM; % is set by controls: 0 for no effect and ±100 for the full control effect; nearly all actives have a fitted effect of over 55% in size)
Summary of the method: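 Plate 2,000 NFkB-bla ME-180 cells/well; incubate overnight. Add compounds, 5 hr at 37 C. Add FRET substrate, 1.5 hr RT. Add CellTiter-Glo, 30 min RT; read luminescence.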

[5] = qHTS assay to identify small molecule agonists of the endoplasmic reticulum stress response signaling pathway (AID 1159516; active = well fitted activation curve with a large enough effect in the signal ratio in the repeat runs, not every such curve was filed as active; the % refers to the signal ratio; note: % is set by controls: 0 for no effect and ±100 for the full control effect)
Summary of the method: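 Beta-lactamase expression from the ER stress response element in HeLa reporter cells is quantified with the LiveBLAzer B/G FRET substrate, read at 405 nm excitation after 2 hr at room temperature, following 5 hr compound treatment at 37 C.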

[6] = qHTS assay to identify small molecule agonists of the endoplasmic reticulum stress response signaling pathway - cell viability counter screen (AID 1159517; calls by dose curve; note: series mostly up to about 61 µM; % is set by controls: 0 for no effect and ±100 for the full control effect; nearly all actives have a fitted effect of over 50% in size)
Summary of the method: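 Cpd-treated ESRE-bla HeLa (5 hr, 37 C) → LiveBLAzer 2 hr RT → CellTiter-Glo 30 min RT → luminescence.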

[7] = qHTS assay to identify small molecule antagonists of the retinoid-related orphan receptor gamma (ROR-gamma) signaling pathway - cell viability counter screen (AID 1159520); note: % is set by controls: 0 for no effect and ±100 for the full control effect; nearly all actives have a fitted effect of over 50% in size
Summary of the method: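 Tet-on ROR gamma CHO cells (1,000/well) were plated 4 hr, given compounds in DMSO for 2 hr at 37 C, then induced with 1 uM final doxycycline for 16 hr. Viability was read as ATP by CellTiter-Glo luminescence after 30 min.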

[8] = biological target: Nuclear receptor ROR-gamma (Homo sapiens) (UniProt P51449); test: qHTS assay to identify small molecule antagonists of the retinoid-related orphan receptor gamma (ROR-gamma) signaling pathway (AID 1159521)
Summary of the method: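 RORγ antagonism is scored from reduced reporter luminescence in Tet-on CHO cells. Induction used 1 uM final doxycycline hyclate for 16 h at 37 C, following a 2 h compound exposure.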

[9] = qHTS assay to identify small molecule agonists of the AP-1 signaling pathway - cell viability counter screen (AID 1159525; calls by dose curve; note: nearly all actives have a fitted effect of over 55% in size)
Summary of the method: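 Each titration point was normalised to DMSO and tetra n-octyl ammonium bromide controls. The read was Cell Titer Glo luminescence after 30 min at RT, following 5 h compound exposure of ME-180 AP-1-bla cells at 37 °C.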

[10] = qHTS assay to identify small molecule agonists of the AP-1 signaling pathway (AID 1159526; calls by dose curve; note: % is set by controls: 0 for no effect and ±100 for the full control effect)
[11] = biological target: Retinoic acid receptor RXR-alpha (Homo sapiens) (UniProt P19793); test: qHTS assay to identify small molecule agonists of the RXR signaling pathway (AID 1159527; calls by dose curve; note: % is set by controls: 0 for no effect and ±100 for the full control effect; nearly all actives have a fitted effect of over 35% in size)
Summary of the method: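 qHTS of the Tox21 10K library in GeneBLAzer RXR-alpha HEK 293T cells carrying a beta-lactamase reporter […]; 16 hr treatment, 9-cis retinoic acid as agonist control, FRET read-out.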

[12] = qHTS assay to identify small molecule agonists of the RXR signaling pathway - cell viability counter screen (AID 1159529)
Summary of the method: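 Cell viability is measured by CellTiter-Glo luminescence, 30 min at room temperature, in wells already read for beta-lactamase. Engineered HEK 293T cells (RXR-alpha-UAS-bla) are dosed 16 hr at 37 C. Tetraoctyl ammonium bromide serves as positive control.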

[13] = qHTS assay to identify small molecule antagonists of the retinoid acid receptor (RAR) signaling pathway - cell viability counter screen (AID 1159551); note: % is set by controls: 0 for no effect and ±100 for the full control effect; nearly all actives have a fitted effect of over 35% in size
Summary of the method: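 Viability of C3RL4 cells is quantified from ATP by luminescence after 6 h treatment at 37 C with compounds and 1 uM retinol.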

[14] = qHTS assay to identify small molecule antagonists of the retinoic acid receptor (RAR) signaling pathway (AID 1159552)
Summary of the method: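 Quantitative HTS in C3RL4 RARE-luciferase reporter cells. Compounds were added with 1 uM (final) retinol; luminescence was read after 6 hr.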

[15] = qHTS assay to identify small molecule agonists of the retinoic acid receptor (RAR) signaling pathway (AID 1159553); note: potency is the fitted concentration of half-maximal effect; for activation: % is set by controls: 0 for no effect and ±100 for the full control effect
Summary of the method: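 Compounds dissolved in DMSO were pinned onto C3RL4 cells seeded the previous day, and plates were held 6 hr at 37 C. RARE-driven luciferase output was then read by luminescence.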

Retinoic acid receptor RXR-alpha (Homo sapiens), sequence (P19793 whole entry, looked up): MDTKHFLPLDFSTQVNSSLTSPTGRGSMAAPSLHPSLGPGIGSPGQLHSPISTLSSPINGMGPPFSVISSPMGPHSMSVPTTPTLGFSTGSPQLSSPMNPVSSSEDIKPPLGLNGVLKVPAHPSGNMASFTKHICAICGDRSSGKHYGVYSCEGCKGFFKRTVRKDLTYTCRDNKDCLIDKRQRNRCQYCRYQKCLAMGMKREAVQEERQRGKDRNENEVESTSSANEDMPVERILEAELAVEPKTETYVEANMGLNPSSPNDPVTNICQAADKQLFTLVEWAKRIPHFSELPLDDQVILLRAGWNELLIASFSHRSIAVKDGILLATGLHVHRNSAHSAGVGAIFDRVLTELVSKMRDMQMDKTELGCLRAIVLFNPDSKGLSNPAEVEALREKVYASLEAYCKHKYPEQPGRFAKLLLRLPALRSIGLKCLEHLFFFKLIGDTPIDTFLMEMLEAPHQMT

N[C@H](C(=O)O)c1ccc(O)cc1
inactive: Potency [1] | Potency [2] | outcome [3] | outcome [4] | outcome [5] | outcome [6] | activity, negative = cytotoxicity [7] 3.98% [at 19 µM] | Potency [8] | viability change, negative = cytotoxic [9] 10.2% [at 15.8 µM] | outcome [10] | Potency [11] | Potency [12] | activity change, negative = cytotoxicity [13] 1.22% [at 19 µM] | activity, negative = inhibition [14] -7.38% [at 19 µM] | Potency [15]

Cc1cccn2c(=O)c(-c3nnn[nH]3)cnc12
inactive: Potency [1] | Potency [2] | outcome [3] | outcome [4] | outcome [5] | outcome [6] | activity, negative = cytotoxicity [7] 0.0857% [at 19 µM] | Potency [8] | viability change, negative = cytotoxic [9] -0.287% [at 15.8 µM] | outcome [10] | Potency [11] | Potency [12] | activity change, negative = cytotoxicity [13] 2.52% [at 19 µM] | activity, negative = inhibition [14] 1.95% [at 19 µM] | Potency [15]

CCCCCCCCCCCC
inactive: Potency [1] | Potency [2] | outcome [3] | outcome [4] | outcome [5] | outcome [6] | outcome [7] | Potency [8] | Potency [9] | outcome [10] | Potency [11] | Potency [12] | outcome [13] | Potency [14] | Potency [15]

CCc1ccc(O)c(OC)c1
inactive: Potency [2] | outcome [3] | outcome [4] | outcome [5] | outcome [6] | outcome [7] | Potency [8] | Potency [9] | outcome [10] | Potency [11] | Potency [12] | outcome [13] | Potency [14] | Potency [15]

C=C(C)CS(=O)(=O)O
inactive: Potency [2] | outcome [3] | outcome [4] | outcome [5] | outcome [6] | outcome [7] | Potency [8] | Potency [9] | outcome [10] | Potency [11] | Potency [12] | outcome [13] | Potency [14] | Potency [15]

CC(=O)Nc1c(I)cc(I)c(C(=O)O)c1I
inactive: Potency [2] | outcome [3] | outcome [4] | outcome [5] | outcome [6] | outcome [7] | Potency [8] | Potency [9] | outcome [10] | Potency [11] | Potency [12] | outcome [13] | Potency [14] | Potency [15]

CCCCCCCCCCCCN(CCCCCCCCCCCC)CCCCCCCCCCCC
inactive: Potency [1] | Potency [2] | outcome [3] | outcome [4] | outcome [5] | outcome [6] | outcome [7] | Potency [8] | Potency [9] | outcome [10] | Potency [11] | Potency [12] | outcome [13] | Potency [14] | Potency [15]

Cc1sccc1Br
inactive: Potency [2] | outcome [3] | outcome [4] | outcome [5] | outcome [6] | outcome [7] | Potency [8] | Potency [9] | outcome [10] | Potency [11] | Potency [12] | outcome [13] | Potency [14] | Potency [15]

COC(=O)CC(C)=O
inactive: Potency [1] | Potency [2] | outcome [3] | outcome [4] | outcome [5] | outcome [6] | outcome [7] | Potency [8] | Potency [9] | outcome [10] | Potency [11] | Potency [12] | outcome [13] | Potency [14] | Potency [15]

CCOC(=O)[C@H](CCc1ccccc1)N[C@@H](C)C(=O)N1[C@H](C(=O)O)C[C@@H]2CCC[C@@H]21
inactive: Potency [2] | outcome [3] | outcome [4] | outcome [5] | outcome [6] | outcome [7] | Potency [8] | Potency [9] | outcome [10] | Potency [11] | Potency [12] | outcome [13] | Potency [14] | Potency [15]

C=CCS(=O)(=O)O
inactive: Potency [2] | outcome [3] | outcome [4] | outcome [5] | outcome [6] | outcome [7] | Potency [8] | Potency [9] | outcome [10] | Potency [11] | Potency [12] | outcome [13] | Potency [14] | Potency [15]

O=C(O)CNC(=O)c1ccc([N+](=O)[O-])cc1
inactive: Potency [2] | outcome [3] | outcome [4] | outcome [5] | outcome [6] | outcome [7] | Potency [8] | Potency [9] | outcome [10] | Potency [11] | Potency [12] | outcome [13] | Potency [14] | Potency [15]

C=CCOCC(CC)(CO)COCC=C
inactive: Potency [1] | Potency [2] | outcome [3] | outcome [4] | outcome [5] | outcome [6] | outcome [7] | Potency [8] | Potency [9] | outcome [10] | Potency [11] | Potency [12] | outcome [13] | Potency [14] | Potency [15]

Cc1c(NC(C)C)c(=O)n(-c2ccccc2)n1C
inactive: Potency [1] | Potency [2] | outcome [3] | outcome [4] | outcome [5] | outcome [6] | outcome [7] | Potency [8] | Potency [9] | outcome [10] | Potency [11] | Potency [12] | outcome [13] | Potency [14] | Potency [15]

N=C(N)c1ccc2cc(OC(=O)c3ccc(N=C(N)N)cc3)ccc2c1
inactive: Potency [2] | outcome [3] | outcome [4] | outcome [5] | outcome [6] | outcome [7] | Potency [8] | Potency [9] | outcome [10] | Potency [11] | Potency [12] | outcome [13] | Potency [14] | Potency [15]

CCOC(=O)c1c(C)n(C)c2ccc(O)cc12
inactive: Potency [2] | outcome [3] | outcome [4] | outcome [5] | outcome [6] | outcome [7] | Potency [8] | Potency [9] | outcome [10] | Potency [11] | Potency [12] | outcome [13] | Potency [14] | Potency [15]

CC(NC(CCc1ccccc1)C(=O)O)C(=O)N1C(=O)N(C)CC1C(=O)O (configuration not stated)
inactive: Potency [2] | outcome [3] | outcome [4] | outcome [5] | outcome [6] | outcome [7] | Potency [8] | Potency [9] | outcome [10] | Potency [11] | Potency [12] | outcome [13] | Potency [14] | Potency [15]

CC(=O)CC(C)C
inactive: Potency [1] | Potency [2] | outcome [3] | outcome [4] | outcome [5] | outcome [6] | outcome [7] | Potency [8] | Potency [9] | outcome [10] | Potency [11] | Potency [12] | outcome [13] | Potency [14] | Potency [15]

O=C1CCCCCCCCCCCN1
inactive: Potency [1] | Potency [2] | outcome [3] | outcome [4] | outcome [5] | outcome [6] | outcome [7] | Potency [8] | Potency [9] | outcome [10] | Potency [11] | Potency [12] | outcome [13] | Potency [14] | Potency [15]

CCCCC(CC)COC(=O)c1ccccc1O (configuration not stated)
inactive: Potency [2] | outcome [3] | outcome [4] | outcome [5] | outcome [6] | outcome [7] | Potency [8] | Potency [9] | outcome [10] | Potency [11] | Potency [12] | outcome [13] | Potency [14] | Potency [15]

CC1=CC(C)C(C=O)CC1 (configuration not stated)
inactive: Potency [2] | outcome [3] | outcome [4] | outcome [5] | outcome [6] | outcome [7] | Potency [8] | Potency [9] | outcome [10] | Potency [11] | Potency [12] | outcome [13] | Potency [14] | Potency [15]

CC/C=C\CCOC(C)=O
inactive: Potency [1] | Potency [2] | outcome [3] | outcome [4] | outcome [5] | outcome [6] | outcome [7] | Potency [8] | Potency [9] | outcome [10] | Potency [11] | Potency [12] | outcome [13] | Potency [14] | Potency [15]

CC(C)NC(=O)NC(C)C
inactive: Potency [2] | outcome [3] | outcome [4] | outcome [5] | outcome [6] | outcome [7] | Potency [8] | Potency [9] | outcome [10] | Potency [11] | Potency [12] | outcome [13] | Potency [14]
active: Potency [15] 969 nM

C[C@H]1C[C@@H](O)CC(C)(C)C1
inactive: Potency [1] | Potency [2] | outcome [3] | outcome [4] | outcome [5] | outcome [6] | outcome [7] | Potency [8] | Potency [9] | outcome [10] | Potency [11] | Potency [12] | outcome [13] | Potency [14] | Potency [15]
